According to PubChem BioAssay (EPA / NIEHS):
Activity calls are given as the source filed them. The calls were made as follows: active = hit-call score of the fitted dose curve at least 0.9, where 1 is the maximum; inactive = score below 0.9.

What was measured:
[1] = read-out: Transforming growth factor beta 1 (TGFb1), TGFB1 (gene 7040); test: BSK_KF3CT_TGFb1: BioMAP Diversity Plus: KF3CT Assay for Transforming growth factor beta 1 (TGFb1) Biomarker Activity (AID 2283072); details: primary human keratinocytes with fibroblasts; actives raise or lower the signal
Summary of the method: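 Human keratinocyte/foreskin fibroblast co-culture; TGF-b1 measured by ELISA 24 h after dosing, fitted bidirectionally versus DMSO. Cytotoxicity checked in parallel cultures by total protein (SRB staining, 560 nm).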

[2] = read-out: C-C motif chemokine 2 (Homo sapiens) (UniProt P13500); test: BSK_KF3CT_MCP1: BioMAP Diversity Plus: KF3CT Assay for Monocyte Chemoattractant Protein 1 (MCP1/CCL2) Biomarker Activity (AID 2283073); details: primary human keratinocytes with fibroblasts; actives raise or lower the signal
Summary of the method: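 KF3CT skin co-culture (keratinocytes/foreskin fibroblasts), 24 h post-dose; MCP-1 by ELISA; gain/loss of signal fit bidirectionally vs DMSO baseline.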

[3] = read-out: Matrix Metallopeptidase 9 (MMP9), MMP9 (gene 4318); test: BSK_KF3CT_MMP9: BioMAP Diversity Plus: KF3CT Assay for Matrix Metallopeptidase 9 (MMP9) Biomarker Activity (AID 2283074); details: primary human keratinocytes with fibroblasts; actives raise or lower the signal;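 as to AC50: MMP9 protein level quantified by ELISA in the co-culture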
Summary of the method: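 Human keratinocyte and foreskin fibroblast co-culture exposed to chemicals for 24 h; MMP9 biomarker measured by ELISA, bidirectional fitting relative to DMSO; cytotoxicity tracked by SRB total protein staining in parallel cultures.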

[4] = read-out: urokinase plasminogen activator (uPA), PLAU (gene 5328); test: BSK_KF3CT_uPA: BioMAP Diversity Plus: KF3CT Assay for urokinase plasminogen activator (uPA) Biomarker Activity (AID 2283075); details: primary human keratinocytes with fibroblasts; actives raise or lower the signal
Summary of the method: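 Primary human keratinocyte/foreskin fibroblast co-culture exposed to chemical; uPA measured by ELISA at 24 h. Bidirectional fit versus DMSO, with parallel SRB total-protein staining for cytotoxicity.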

CD40, CD40 (gene 958) [5] = test: BSK_LPS_CD40: BioMAP Diversity Plus: LPS Assay for CD40 Biomarker Activity (AID 2283076); details: primary human HUVEC with PBMC; actives raise or lower the signal
Summary of the method: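 ELISA readout of CD40 in HUVEC/PBMC co-culture (BSK_LPS system), 24 h post-dosing; bidirectional curve fit, DMSO baseline; parallel SRB total-protein staining for cytotoxicity.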

[6] = read-out: E-selectin (Homo sapiens) (UniProt P16581); test: BSK_LPS_Eselectin: BioMAP Diversity Plus: LPS Assay for Eselectin Biomarker Activity (AID 2283077); details: primary human HUVEC with PBMC; actives raise or lower the signal
Summary of the method: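 ELISA readout of E-selectin, 24 h post-dose, HUVEC + PBMC co-culture (LPS system). Gain or loss of signal vs DMSO baseline, bidirectional fit.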

[7] = read-out: Interleukin-8 (IL8), CXCL8 (gene 3576); test: BSK_LPS_IL8: BioMAP Diversity Plus: LPS Assay for Interleukin-8 (IL8) Biomarker Activity (AID 2283078); details: primary human HUVEC with PBMC; actives raise or lower the signal
Summary of the method: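 HUVEC + PBMC co-culture, LPS-activated; test chemicals dosed, IL-8 read by ELISA at 24 h. Bidirectional curve fit vs DMSO baseline (gain or loss of signal).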

[8] = BSK_LPS_SRB: Viability Assessment in the BioMAP Diversity Plus: LPS Assay (AID 2283079); details: primary human HUVEC with PBMC;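 also: total protein by sulforhodamine B absorbance as a cytotoxicity measure; measured one day after compound addition; fitted in both directions against DMSO so loss or gain of signal counts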
Summary of the method: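 HUVEC + PBMC co-culture, LPS-stimulated; compound 24 h. 10% TCA fix, 0.1% SRB stain, A560. Bidirectional fit vs DMSO.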

[9] = read-out: Interleukin-1 alpha (IL1a), IL1A (gene 3552); test: BSK_LPS_IL1a: BioMAP Diversity Plus: LPS Assay for Interleukin-1 alpha (IL1a) Biomarker Activity (AID 2283080); details: primary human HUVEC with PBMC; actives raise or lower the signal
Summary of the method: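 HUVEC/PBMC co-culture, LPS system; 24 h after dosing; IL-1a by ELISA; gain or loss of signal fitted bidirectionally vs DMSO baseline.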

[10] = read-out: Monocyte Chemoattractant Protein-1 (MCP1), CCL2 (gene 6347); test: BSK_LPS_MCP1: BioMAP Diversity Plus: LPS Assay for Monocyte Chemoattractant Protein-1 (MCP1) Biomarker Activity (AID 2283081); details: primary human HUVEC with PBMC; actives raise or lower the signal;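 as to AC50: secreted MCP-1 protein quantified by ELISA in culture supernatant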
Summary of the method: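 ELISA read-out of MCP-1 after 24 h chemical dosing of a human umbilical vein endothelial cell/peripheral blood mononuclear cell co-culture stimulated with LPS. Gain or loss of signal fitted relative to DMSO controls.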

[11] = BSK_LPS_PGE2: BioMAP Diversity Plus: LPS Assay for Prostaglandin E2 (PGE2) Biomarker Activity (AID 2283082); details: primary human HUVEC with PBMC; actives raise or lower the signal;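 as to AC50: secreted prostaglandin E2 measured by ELISA in LPS-stimulated co-culture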
Summary of the method: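 HUVEC plus human PBMC co-culture stimulated with LPS; secreted PGE2 quantified by ELISA 24 h after chemical dosing. Activity fitted bidirectionally against DMSO baseline; parallel SRB staining (0.1% SRB after 10% TCA fixation, 560 nm) flags overt cytotoxicity.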

[12] = read-out: Tissue Factor, F3 (gene 2152); test: BSK_LPS_TissueFactor: BioMAP Diversity Plus: LPS Assay for Tissue Factor Biomarker Activity (AID 2283084); details: primary human HUVEC with PBMC; actives raise or lower the signal
Summary of the method: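 HUVEC/PBMC co-culture, LPS-activated; CD142 ELISA read 24 h post-dose; bidirectional curve fit vs DMSO negative control.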

[13] = read-out: Tumor necrosis factor (Homo sapiens) (UniProt P01375); test: BSK_LPS_TNFa: BioMAP Diversity Plus: LPS Assay for Tumour Necrosis Factor alpha (TNFa) Biomarker Activity (AID 2283085); details: primary human HUVEC with PBMC; actives raise or lower the signal
Summary of the method: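 Human umbilical vein endothelial cells co-cultured with PBMC and stimulated with LPS. TNFa was measured by ELISA 24 h after chemical dosing, fitted bidirectionally relative to DMSO.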

[14] = read-out: Vascular cell adhesion molecule 1 (VCAM1), VCAM1 (gene 7412); test: BSK_LPS_VCAM1: BioMAP Diversity Plus: LPS Assay for Vascular cell adhesion molecule 1 (VCAM1) Biomarker Activity (AID 2283086); details: primary human HUVEC with PBMC; actives raise or lower the signal
Summary of the method: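 Human umbilical vein endothelial cells co-cultured with PBMC and stimulated with LPS; VCAM-1 measured by ELISA 24 h after dosing. Bidirectional curve fitting against DMSO baseline; cytotoxicity tracked in parallel by SRB total-protein staining.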

CD38, CD38 (gene 952) = test: BSK_SAg_CD38: BioMAP Diversity Plus: SAg Assay for CD38 Biomarker Activity (AID 2283087); details: primary human HUVEC with PBMC; actives raise or lower the signal
Summary of the method: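 Human HUVEC plus PBMC co-culture stimulated with superantigen; CD38 measured by ELISA 24 h after chemical dosing. Fluorescence read-out, bidirectional fit against DMSO; cytotoxicity tracked in parallel by SRB and Alamar Blue.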

CD40, CD40 (gene 958) [15] = test: BSK_SAg_CD40: BioMAP Diversity Plus: SAg Assay for CD40 Biomarker Activity (AID 2283088); details: primary human HUVEC with PBMC; actives raise or lower the signal
Summary of the method: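 HUVEC/PBMC co-culture, 24 h post-dose; CD40 by ELISA, fluorescence intensity; bidirectional fit vs DMSO negative control.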

CD69, CD69 (gene 969) = test: BSK_SAg_CD69: BioMAP Diversity Plus: SAg Assay for CD69 Biomarker Activity (AID 2283089); details: primary human HUVEC with PBMC; actives raise or lower the signal;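 as to AC50: cell surface CD69 protein quantified by ELISA with fluorescence detection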
Summary of the method: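 Values derive from bidirectional fitting relative to DMSO vehicle. Cells: umbilical vein endothelium plus peripheral blood mononuclear cells, treated 24 h before fluorescent ELISA for CD69.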

[16] = read-out: Monocyte Chemoattractant Protein-1 (MCP1), CCL2 (gene 6347); test: BSK_SAg_MCP1: BioMAP Diversity Plus: SAg Assay for Monocyte Chemoattractant Protein-1 (MCP1) Biomarker Activity (AID 2283090); details: primary human HUVEC with PBMC; actives raise or lower the signal
Summary of the method: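 MCP-1 levels in the endothelial–PBMC SAg co-culture were quantified by ELISA at 24 h post-dosing; both increases and decreases versus DMSO scored. Cytotoxicity monitored by SRB total protein in parallel cultures.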

[17] = read-out: Macrophage colony-stimulating factor (MCSF), CSF1 (gene 1435); test: BSK_LPS_MCSF: BioMAP Diversity Plus: LPS Assay for Macrophage colony-stimulating factor (MCSF) Biomarker Activity (AID 2283083); details: primary human HUVEC with PBMC; actives raise or lower the signal
Summary of the method: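 HUVEC + PBMC co-culture (human primary), 24 h post-dose; M-CSF by ELISA; gain/loss of signal fitted bidirectionally vs DMSO baseline.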

Chain of E-selectin (Homo sapiens) (P16581 whole entry, looked up): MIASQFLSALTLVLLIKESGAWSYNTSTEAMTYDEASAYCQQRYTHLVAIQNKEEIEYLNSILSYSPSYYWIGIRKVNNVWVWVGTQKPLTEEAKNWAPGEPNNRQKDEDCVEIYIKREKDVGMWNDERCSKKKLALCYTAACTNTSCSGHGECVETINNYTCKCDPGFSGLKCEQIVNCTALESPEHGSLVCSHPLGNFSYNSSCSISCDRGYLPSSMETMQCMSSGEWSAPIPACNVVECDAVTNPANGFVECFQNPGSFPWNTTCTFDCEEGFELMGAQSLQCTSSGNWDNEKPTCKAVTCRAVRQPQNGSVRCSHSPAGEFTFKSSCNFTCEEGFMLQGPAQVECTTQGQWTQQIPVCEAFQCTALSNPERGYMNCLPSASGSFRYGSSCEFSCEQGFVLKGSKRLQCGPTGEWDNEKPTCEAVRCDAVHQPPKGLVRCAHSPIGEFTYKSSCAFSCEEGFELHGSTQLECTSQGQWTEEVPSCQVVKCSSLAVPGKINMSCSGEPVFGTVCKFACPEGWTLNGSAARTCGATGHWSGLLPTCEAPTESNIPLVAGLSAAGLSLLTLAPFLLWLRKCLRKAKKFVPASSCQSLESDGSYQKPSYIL
Chain of Tumor necrosis factor (Homo sapiens) (P01375 whole entry, looked up): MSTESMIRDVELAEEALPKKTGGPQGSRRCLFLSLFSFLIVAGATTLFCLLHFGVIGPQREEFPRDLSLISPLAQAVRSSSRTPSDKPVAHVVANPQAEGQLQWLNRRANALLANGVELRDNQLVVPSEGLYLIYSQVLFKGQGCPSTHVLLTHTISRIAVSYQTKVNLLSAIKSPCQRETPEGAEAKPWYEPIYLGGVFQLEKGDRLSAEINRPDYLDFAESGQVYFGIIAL

Compound: O=C(O)Cn1c(=O)n(Cc2ccc(Br)cc2F)c(=O)c2ccc(Cl)cc21
- outcome [1]: inactive
- outcome [2]: inactive
- outcome [3]: inactive
- outcome [4]: inactive
- outcome (CD40, CD40 (gene 958) [5]): inactive
- outcome [6]: inactive
- outcome [7]: inactive
- outcome [8]: inactive
- outcome [9]: inactive
- outcome [10]: inactive
- AC50 [11]: 10.5 µM (active)
- outcome [12]: inactive
- AC50 [13]: 1.07 µM (active)
- outcome [14]: inactive
- outcome (CD38, CD38 (gene 952)): inactive
- outcome (CD40, CD40 (gene 958) [15]): inactive
- outcome (CD69, CD69 (gene 969)): inactive
- outcome [16]: inactive

Compound: CC(C)(C)c1cc(/C=C2\SC(N)=NC2=O)cc(C(C)(C)C)c1O
- AC50 [1]: 12.8 µM (active)
- AC50 [2]: 6.59 µM (active)
- AC50 [3]: 9.79 µM (active)
- AC50 [4]: 12.5 µM (active)
- AC50 (CD40, CD40 (gene 958) [5]): 13 µM (active)
- AC50 [6]: 27.2 µM (active)
- AC50 [7]: 20 µM (active)
- AC50 [8]: 26.4 µM (active)
- AC50 [9]: 11.5 µM (active)
- AC50 [10]: 26.9 µM (active)
- AC50 [11]: 0.186 µM (active)
- AC50 [17]: 16 µM (active)
- AC50 [12]: 25.1 µM (active)
- AC50 [13]: 11.7 µM (active)
- AC50 [14]: 15.6 µM (active)
- AC50 (CD40, CD40 (gene 958) [15]): 17.4 µM (active)
- AC50 (CD69, CD69 (gene 969)): 20 µM (active)
- AC50 [16]: 12.7 µM (active)

Compound: O=C1c2ccccc2C(=O)N1CCc1noc(-c2ccc(CN3CCCCCC3)s2)n1
- outcome [1]: inactive
- outcome [2]: inactive
- outcome [3]: inactive
- outcome [4]: inactive
- outcome (CD40, CD40 (gene 958) [5]): inactive
- outcome [6]: inactive
- outcome [7]: inactive
- outcome [8]: inactive
- outcome [9]: inactive
- outcome [11]: inactive
- outcome [17]: inactive
- outcome [12]: inactive
- outcome [13]: inactive
- outcome [14]: inactive
- outcome (CD38, CD38 (gene 952)): inactive
- outcome (CD40, CD40 (gene 958) [15]): inactive
- outcome (CD69, CD69 (gene 969)): inactive
- outcome [16]: inactive

Compound: O=C(O)c1ccccc1-n1cc(C(=O)O)c(=O)c2cc(Nc3c(F)cc(F)cc3Cl)c(Cl)cc21
- outcome [1]: inactive
- outcome [2]: inactive
- outcome [3]: inactive
- outcome [4]: inactive
- outcome (CD40, CD40 (gene 958) [5]): inactive
- outcome [6]: inactive
- outcome [7]: inactive
- outcome [8]: inactive
- outcome [9]: inactive
- outcome [10]: inactive
- outcome [11]: inactive
- outcome [12]: inactive
- outcome [13]: inactive
- outcome [14]: inactive
- outcome (CD40, CD40 (gene 958) [15]): inactive
- outcome (CD69, CD69 (gene 969)): inactive
- outcome [16]: inactive

Compound: Cc1ncc(CO)c(CO)c1O
- outcome [1]: inactive
- outcome [2]: inactive
- outcome [3]: inactive
- outcome [4]: inactive
- outcome (CD40, CD40 (gene 958) [5]): inactive
- outcome [6]: inactive
- outcome [7]: inactive
- outcome [8]: inactive
- outcome [9]: inactive
- outcome [11]: inactive
- outcome [17]: inactive
- outcome [12]: inactive
- outcome [13]: inactive
- outcome [14]: inactive
- outcome (CD38, CD38 (gene 952)): inactive
- outcome (CD40, CD40 (gene 958) [15]): inactive
- outcome (CD69, CD69 (gene 969)): inactive
- outcome [16]: inactive

Compound: c1ccc2ccccc2c1
- outcome [1]: inactive
- outcome [2]: inactive
- outcome [3]: inactive
- outcome [4]: inactive
- outcome (CD40, CD40 (gene 958) [5]): inactive
- outcome [6]: inactive
- outcome [7]: inactive
- outcome [8]: inactive
- outcome [9]: inactive
- outcome [11]: inactive
- outcome [17]: inactive
- outcome [12]: inactive
- outcome [13]: inactive
- outcome [14]: inactive
- outcome (CD40, CD40 (gene 958) [15]): inactive
- outcome (CD69, CD69 (gene 969)): inactive
- outcome [16]: inactive

Compound: C[C@]12CC[C@@H]3c4ccc(O)cc4CC[C@H]3[C@@H]1CC[C@H]2O
- outcome [1]: inactive
- outcome [2]: inactive
- outcome [3]: inactive
- outcome [4]: inactive
- outcome (CD40, CD40 (gene 958) [5]): inactive
- outcome [6]: inactive
- outcome [7]: inactive
- AC50 [8]: 9.95 µM (active)
- outcome [9]: inactive
- outcome [11]: inactive
- outcome [12]: inactive
- outcome [13]: inactive
- outcome (CD38, CD38 (gene 952)): inactive
- outcome (CD40, CD40 (gene 958) [15]): inactive
- outcome (CD69, CD69 (gene 969)): inactive
- AC50 [16]: 15.4 µM (active)
